3 compounds from PubChem BioAssay AID504608 (National Center for Advancing Translational Sciences (NCATS), 2011) can be followed below.

Active and inactive are the calls of the source. Calls come from the whole dose curve; as a rule, active = well fitted inhibition curve with a large enough effect; inconclusive = small, poorly fitted or top-dose-only effect; inactive = flat fitted curve, though single readings scatter.

This assay in a line: Quantitative high throughput screen for delayed death inhibitors of the malarial parasite plastid, 48 hour incubation. As to conditions: P. falciparum in erythrocytes, luciferase growth. An excerpt: NIH Molecular Libraries Probe Production Network [MLPCN] NIH Chemical Genomics Center [NCGC] MLPCN Grant: R21 NS059500 Assay Provider: David Fidock and Eric Ekland, Columbia University The goal of this screen is to discover new antimalarial compounds that act by inhibiting the development of the apicoplast in the malarial parasite Plasmodium falciparum. The biochemical processes that make this organelle essential for erythrocytic stage parasites are not well understood. However, antibiotics, such as azithromycin and tetracycline, which target the apicoplast translational machinery, have a potent antimalarial effect. […] We have developed a cell-based assay that measures parasite growth based on the expression of an integrated copy of a firefly luciferase reporter. To detect small molecules that cause this 'delayed death' phenotype, erythrocytes infected with the luciferase-expressing parasites were incubated with compounds for either one or two generations, corresponding to 48 and 96 hours, respectively. Compounds that inhibit parasite growth in the second generation, but not the first, should be enriched in antimalarials that target the apicoplast. Growth inhibition is detected by a decrease in luciferase activity
Four microliters of culture medium (RPMI 1640 with 0.5% w/v Albumax (GIBCO), 24 mM sodium bicarbonate and 10 ug/mL gentamycin) were dispensed by a Multi-drop Combi into white solid 1536-well plates (Grenier) and 23 nL compound was added by a pin tool. Four microliters of infected erythrocytes (2% hematocrit, 0.1% parasitemia final concentration) in culture medium were dispensed and the plates incubated for 48 hours at 37 C in 5% CO2. Two microliters of luciferase detection reagent was added and luminescence was detected by a ViewLux (PerkinElmer) reader
Turning to `COc1ccc(COC[C@H](C)N2C[C@@H](C)[C@H](CN(C)S(=O)(=O)c3ccc(F)cc3)OCCCC[C@H](C)Oc3ccc(NC(=O)Nc4ccccc4)cc3C2=O)cc1`, the Potency is 0.0036 µM (active).
In the case of `C[C@@H]1CN([C@@H](C)CO)C(=O)c2cc(NC(=O)Nc3ccccc3)ccc2O[C@@H](C)CCCCO[C@H]1CN(C)C(=O)Oc1ccccc1` it was 5.04 µM (active); in that of `COCCOC(=O)N(C)C[C@@H]1OCCCC[C@H](C)Oc2ccc(NC(=O)Nc3ccccc3)cc2C(=O)N([C@@H](C)CO)C[C@H]1C`, 14.2 µM (active).
